Records with an inconclusive call do not appear. A call without a number means that no potency is given here. Unmarked numbers belong to inactive results. Calls of active or inactive are those of the source. The call rests on the fitted dose curve; in most records, active means well fitted inhibition curve with a large enough effect in the repeat runs; inconclusive means weak or mixed curves; inactive means flat fitted curve, though single readings scatter.
Potency means the concentration at half of the fitted maximal effect.

Chain of Voltage-gated inwardly rectifying potassium channel KCNH2 (Homo sapiens) (Q12809 whole entry, looked up): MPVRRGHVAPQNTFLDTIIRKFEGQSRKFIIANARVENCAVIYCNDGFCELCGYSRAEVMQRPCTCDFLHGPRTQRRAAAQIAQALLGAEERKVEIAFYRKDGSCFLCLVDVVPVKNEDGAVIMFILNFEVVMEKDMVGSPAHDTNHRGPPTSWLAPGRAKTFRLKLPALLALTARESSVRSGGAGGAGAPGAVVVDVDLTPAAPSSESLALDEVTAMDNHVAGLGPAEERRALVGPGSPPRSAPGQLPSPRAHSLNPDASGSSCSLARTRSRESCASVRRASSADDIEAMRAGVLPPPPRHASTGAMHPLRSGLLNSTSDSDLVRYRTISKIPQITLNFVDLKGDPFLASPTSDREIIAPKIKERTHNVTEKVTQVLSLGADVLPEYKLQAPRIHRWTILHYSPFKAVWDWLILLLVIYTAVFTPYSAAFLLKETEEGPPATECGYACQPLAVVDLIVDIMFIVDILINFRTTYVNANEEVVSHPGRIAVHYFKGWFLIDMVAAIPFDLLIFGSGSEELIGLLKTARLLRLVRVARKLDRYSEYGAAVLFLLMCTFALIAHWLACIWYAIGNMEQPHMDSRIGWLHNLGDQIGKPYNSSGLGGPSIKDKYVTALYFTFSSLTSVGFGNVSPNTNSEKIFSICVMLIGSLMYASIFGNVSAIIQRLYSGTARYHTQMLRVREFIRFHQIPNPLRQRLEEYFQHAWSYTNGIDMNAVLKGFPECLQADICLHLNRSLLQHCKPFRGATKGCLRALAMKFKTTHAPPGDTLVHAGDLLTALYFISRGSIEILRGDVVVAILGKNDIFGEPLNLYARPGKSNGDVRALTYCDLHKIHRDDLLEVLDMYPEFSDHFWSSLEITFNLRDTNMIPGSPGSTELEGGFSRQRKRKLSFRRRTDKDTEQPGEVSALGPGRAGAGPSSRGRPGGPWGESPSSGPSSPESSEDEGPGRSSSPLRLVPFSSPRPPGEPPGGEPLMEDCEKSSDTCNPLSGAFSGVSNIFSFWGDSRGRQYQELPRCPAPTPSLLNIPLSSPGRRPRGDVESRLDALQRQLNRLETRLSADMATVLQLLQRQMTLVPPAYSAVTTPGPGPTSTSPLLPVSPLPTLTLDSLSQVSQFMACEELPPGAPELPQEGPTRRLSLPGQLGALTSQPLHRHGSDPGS

The target in this assay is Voltage-gated inwardly rectifying potassium channel KCNH2 (Homo sapiens) (UniProt Q12809). In words: Human Ether-a-go-go-Related Gene (hERG) channel small molecule antagonists: fluorescence cell-based qHTS assay (AID 1671200). Further: nearly all actives have a fitted effect of over 50% in size. The note with it: hERG-U2OS cells, FluxOR thallium flux fluorescence; series mostly up to 76.8 µM. The text has this:
National Center for Advancing Translational Sciences [NCATS]
U.S. Environmental Protection Agency [EPA]
National Institutes of Environmental Health Sciences [NIEHS]
National Toxicology Program [NTP]
U.S. Food and Drug Administration [FDA]
Mutations in the hERG channel cause Long QT (LQT) syndrome. LQT syndrome is a cardiac disorder which can cause ventricle arrhythmia and sudden death. Additionally, compounds which block the hERG channel can cause acquired LQT syndrome. Several FDA approved drugs have been removed from the market due to their hERG blocking activity. A cell-based hERG channel inhibition assay can be used to screen chemical compounds that inhibit hERG channel. This assay measures hERG channel activity using thallium ions as surrogate ions to measure potassium into the cells.
Tox21 Assay Protocol Summary:
hERG-U2OS cells were resuspended in culture medium and dispensed into 1536-well, black wall/clear-bottom plates at 1000cells/well/3uL using a Multidrop Combi dispenser (Thermo Fisher, Waltham, MA). After plates were incubated at 37 C overnight, 3 uL of Loading Buffer provided by FluxOR II Potassium Ion Channel Assay kit (Thermo, Carlsbad, CA) was added to each well. The assay plates were then incubated at room temperature in the dark for 1h. […] After the assay plates were incubated at room temperature for 10 min, 1 uL of Stimulus Buffer provided by FluxOR II Potassium Ion Channel Assay kit was added into each well and fluorescence intensity (480nm excitation/540nm emission) was continuously measured for 2 min at 1 second intervals using a Functional Drug Screening System (FDSS) 7000EX kinetic plate reader (Hamamatsu, Japan).
On to `CC(C)(C)NCC(O)COc1cccc2c1C[C@H](O)[C@H](O)C2` (stereo not given in full), for which the Potency result was “inactive”.
Still for that read-out and setting: the value for `O=C1OC[C@H](Cc2cccc(O)c2)[C@H]1Cc1cccc(O)c1` was “inactive”.
Consider `Cc1ccc(Cl)cc1N`, for which the Potency entry was “inactive”.
Still for that read-out and setting: the value for `CCCCC(CC)COS(=O)(=O)O` (stereo not given) was “inactive”; that for `CCO[Si](C)(CCCOCC1CO1)OCC` (stereo not given) was “inactive”; that for `CC[C@H]1OC(=O)[C@H](C)[C@@H](O[C@H]2C[C@@](C)(OC)[C@@H](O)[C@H](C)O2)[C@H](C)[C@@H](O[C@@H]2O[C@H](C)C[C@H](N(C)C)[C@H]2O)[C@](C)(O)C[C@@H](C)CN(C)[C@H](C)[C@@H](O)[C@]1(C)O` was “inactive”.
On the same count and under the same terms, the value for `O=C(O)CCS` was “inactive”; that for `O=C(O)c1cccc(C[C@@H]2COc3ccc(OCc4nc5cc(F)ccc5s4)cc3[C@@H]2O)c1` was “inactive”; that for `CCCc1nc2c(C)cc(-c3nc4ccccc4n3C)cc2n1Cc1ccc(-c2ccccc2C(=O)O)cc1` was “inactive”.
On the same count and under the same terms, to `CC(C)c1ccc(C#N)cc1` belongs “inactive”.
As for `CCCCCc1ccco1`, the Potency entry was “inactive”.
Still for that read-out and setting: to `O=c1[nH]c2cc(C(F)(F)F)c(N3CCOCC3)cc2n(CP(=O)(O)O)c1=O` belongs “inactive”.
On the same count and under the same terms, to `COc1ccc2nc(S(=O)Cc3ncc(C)c(OC)c3C)[nH]c2c1` (stereo not given) belongs “inactive”.
The same measure, in the same setting: to `CC(C)(O)CCc1ccccc1` belongs “inactive”.
Consider `CC(CN(CCN(CC(C)OCCO)CC(C)OCCO)CC(C)OCCO)OCCO` (stereo not given), for which the Potency result was “inactive”.
The same measure, in the same setting: to `CC1CCCO1` (stereo not given) belongs “inactive”; to `CCCCCCCC/C=C\CCCCCCCC(=O)OCCO`, “inactive”.
As for `CC/C=C\C/C=C\C/C=C\CCCCCCCC(=O)OCC`, the Potency entry was “inactive”.
Still for that read-out and setting: to `COc1ccc(/C=C/C(=O)c2ccc(OC)cc2OC)cc1` belongs “inactive”; to `CN(C)CC/C=C1\c2ccccc2Sc2ccc(Cl)cc21`, 3.01 µM (active); to `CCCCCCC(O)CCCCCCCCCCC(=O)OC` (stereo not given), “inactive”.
Same read-out and setting: to `CCN(CC)C(=O)N1CCN(C)CC1` belongs “inactive”; to `Cc1ccccc1S(N)(=O)=O`, “inactive”.
With `CCCCCCCC(=O)OCCCCCC`, the Potency result was “inactive”.
Consider `COc1cc(NC(C)CCCN)c2ncccc2c1` (stereo not given), for which the Potency result was “inactive”.
Same read-out and setting: the value for `CCOC(=O)C(C)O` (stereo not given) was “inactive”.
Same read-out and setting: the value for `CC(=O)OC(C)C[N+](C)(C)C` (stereo not given) was “inactive”; that for `CC(CO)(CO)C(=O)O` was “inactive”; that for `CCCCCCOC(=O)CCCCC` was “inactive”.
Consider `CC1=CC[C@@H]2C[C@H]1C2(C)C`, for which the activity change, negative = inhibition was -0.97% [at 15.8 µM].
Consider `CO[C@@H]1[C@@H](OC)[C@H](C)[C@@](O)(CC(=O)O)O[C@H]1[C@H](C)[C@H]1O[C@@]2(CC[C@@](C)([C@H]3CC[C@@](C)([C@@H]4O[C@@H]([C@H]5O[C@](C)(O)[C@H](C)C[C@@H]5C)C[C@@H]4OC4C[C@H](OC)[C@@H](OC)[C@H](C)O4)O3)O2)C[C@H](O)[C@H]1C` (stereo not given in full), for which the Potency result is “inactive”.
`O=C1CC[C@@H](C(=O)O)N1`: the Potency entry was “inactive”.
Same read-out and setting: to `CCCCCCCCCCCC(=O)OCC(O)CO` (stereo not given) belongs “inactive”; to `CC(C)N=C=NC(C)C`, “inactive”; to `CC(C)N(C)C`, “inactive”.
For the molecule `CC(=O)OCC1=C(C(=O)O)N2C(=O)[C@@H](NC(=O)CSc3ccncc3)[C@H]2SC1`, the Potency entry was “inactive”.
On the same count and under the same terms, to `COc1cc(S(=O)(=O)Nc2ccccc2)c(OC)cc1N` belongs “inactive”; to `CC(O)Cn1cnc2c1c(=O)n(C)c(=O)n2C` (stereo not given), “inactive”; to `CNc1c2c(nn1C)CCCC2`, “inactive”.
`O=[N+]([O-])C1(Br)COCOC1`: the Potency is 54.9 µM (active).
